# PubChem BioAssay AID504710 (Sanford-Burnham Center for Chemical Genomics, 2011)
# “And” between values parts separate entries of the source, which are not always exact repeats. Identical values can stand only once. Unmarked numbers belong to inactive results. The source made the active and inactive calls.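 Rule for the calls: active = inhibition reaching about 16% in any single replicate (limit read from the data); inactive = the rest.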
# Target: Hexokinase HKDC1 (Homo sapiens) (UniProt Q2TB90)
# Assay: HKDC1 hexokinase inhibitors, confirmation, biochemical, single concentration (AID 504710)
# Details: recombinant HKDC1, G6PDH/diaphorase/resazurin fluorescence; at 20 µM; hits give high values
# Chain of Hexokinase HKDC1 (Homo sapiens) (Q2TB90 whole entry, looked up): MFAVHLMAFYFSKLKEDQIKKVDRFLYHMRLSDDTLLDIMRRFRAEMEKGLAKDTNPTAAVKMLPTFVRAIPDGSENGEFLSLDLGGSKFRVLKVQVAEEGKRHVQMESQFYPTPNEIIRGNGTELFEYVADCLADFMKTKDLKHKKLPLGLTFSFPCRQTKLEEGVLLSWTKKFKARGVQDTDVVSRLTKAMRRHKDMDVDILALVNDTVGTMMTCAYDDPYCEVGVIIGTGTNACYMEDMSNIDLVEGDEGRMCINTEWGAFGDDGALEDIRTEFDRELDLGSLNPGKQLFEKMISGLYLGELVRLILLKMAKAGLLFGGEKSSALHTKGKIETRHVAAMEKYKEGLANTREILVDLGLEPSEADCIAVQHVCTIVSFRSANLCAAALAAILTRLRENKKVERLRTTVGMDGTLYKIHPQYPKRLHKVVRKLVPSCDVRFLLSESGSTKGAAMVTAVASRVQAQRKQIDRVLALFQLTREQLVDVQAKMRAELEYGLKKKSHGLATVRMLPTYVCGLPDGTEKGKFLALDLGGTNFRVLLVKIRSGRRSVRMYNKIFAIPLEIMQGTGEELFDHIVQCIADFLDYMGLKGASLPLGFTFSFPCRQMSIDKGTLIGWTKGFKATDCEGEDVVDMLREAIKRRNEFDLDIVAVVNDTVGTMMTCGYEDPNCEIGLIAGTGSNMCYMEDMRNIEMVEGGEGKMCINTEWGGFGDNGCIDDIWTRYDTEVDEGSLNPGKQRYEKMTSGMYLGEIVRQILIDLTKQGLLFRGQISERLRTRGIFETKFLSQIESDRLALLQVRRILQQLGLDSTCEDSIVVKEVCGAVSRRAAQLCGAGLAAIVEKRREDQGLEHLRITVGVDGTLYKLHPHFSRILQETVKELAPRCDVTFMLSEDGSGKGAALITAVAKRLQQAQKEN
row,SMILES,inhibition
1,NC1=C(Cl)C(=O)c2ccc(S(N)(=O)=O)cc2C1=O,-42.9%
2,CSc1nc(N)nc2c1ncn2CC(=O)N[C@H](C)c1cccc2ccccc12,-73.5%
3,COc1ccc2[nH]c3c4c(ccc3c2c1)C(=O)C=CC4=O,32.9% (active)
4,COc1ccc(N2C3=C(CC4=C2CCCC4=O)C(=O)CCC3)cc1,47.1% (active)
5,Cc1ccc2oc(=O)c3cnn(CC(=O)N4CCc5ccccc5C4)c3c2c1,-50.8%
6,CCn1cc(C(=O)NCc2ccc3c(c2)OCO3)c2cc(OC)c(OC)cc2c1=O,45.9% (active)
7,Cc1ccc(S(=O)(=O)/N=C2\C=C(Nc3cccc(C(=O)O)c3)C(=O)c3ccccc32)c(C)c1,57.8% (active)
8,Cc1ccc(N=C2C(=S)N(c3ccc(C)cc3)C(=N)N2/N=C/c2ccc(Cl)cc2)cc1,-45.3%
9,Cc1nc2c(c(=O)c3ccccc3n2C)c(=O)n1-c1ccc(F)cc1,52.9% (active)
10,NC(=NCCCCCCN=C(N)/N=C(\N)Nc1ccc(Cl)cc1)/N=C(\N)Nc1ccc(Cl)cc1,49.3% (active) and 46.4% (active)
11,CCCc1nc2oc3c(NCCOCCO)ncnc3c2c2c1COC(C)(C)C2,41.7% (active)
12,CC(=O)N(C1=C(Cl)C(=O)c2ccccc2C1=O)C1CCCCC1,78.2% (active)
13,CC(=O)/C(=N\Nc1ccc(Cl)cc1Cl)Sc1cccc2cccnc12,-44.8%
14,COc1cc(OC)cc(C(=O)NC(=S)NNC(=O)c2cnccn2)c1,-40%
15,S=C(NCc1ccccn1)NN=Cc1ccccn1,-45.4%
16,N#C/C(=C(/O)CCl)c1nc2c(s1)CCc1ccccc1-2,46.1% (active)
17,NS(=O)(=O)c1ccc(N=Nc2c(=O)[nH]n3c(=O)c4c([nH]c23)CCCC4)cc1,72.5% (active)
18,CCOc1ccc(-n2c(C)cc(C(=O)CCl)c2C)cc1,28.5% (active)
19,Cc1cc(C)c(S(=O)(=O)Nc2cc(SCC(=O)O)c(O)c3ccccc23)cc1C,41.5% (active)

row,SMILES,inhibition
1,O=C1C(Cl)=C(NC(=O)c2ccccc2)C(=O)C(Cl)=C1NC(=O)c1ccccc1,41.4% (active)
2,CC(=NNC(=S)Nc1cccc(Cl)c1)c1ccccn1,-63.5%
3,O=S(=O)(Nc1ccc(O)c2ccccc12)c1cccs1,30.6% (active)
4,COc1ccc(-c2[nH]c(-c3ccc(SC)cc3)nc2SCC(=O)Nc2nccs2)cc1,-36.1%
5,CC(=NNC(=S)N1CCN(C2CCCCCC2)CC1)c1ccccn1,-39.9%
6,Cc1ccc(NC2c3ncccc3C(=O)N2c2ccccc2C)cc1C (configuration not stated),36.2% (active)
7,Cc1cccc2c(N=NC(=O)c3ccc(NS(=O)(=O)c4cccs4)cc3)c(O)[nH]c12,63.2% (active)
8,O=C(CSc1cccc2cccnc12)N/N=C/c1cccnc1,-46.6%
9,O=C(NCCc1ccccc1)C(c1cccs1)N(C(=O)CCl)c1ccc(Cl)cc1 (configuration not stated),23% (active)
10,Cc1ccc(C)c(-n2nnnc2Sc2nnnn2-c2ccccc2)c1,38.7% (active)
11,CC(=O)NC1C(=O)N(CCN2CCOCC2)c2ccc(F)cc21 (configuration not stated),61.1% (active)
12,Fc1ccc(N=C2NN=C(c3cc(F)ccc3F)CS2)cc1,-132%
13,CCOc1ccc(/C=C2/SC(=S)N(CCC(=O)Nc3ccc(C(=O)O)cc3)C2=O)cc1,-41.5%
14,CC(=O)C1=C(c2ccccc2)N(C(C)=O)n2c(C)nnc2S1,-125%
15,O=S(=O)(c1ccc(NC(=S)NN=C(Cc2ccccc2)Cc2ccccc2)cc1)N1CCOCC1,-43.9%
16,O=C1C(Nc2ccc(O)cc2)=C/C(=N/S(=O)(=O)c2cccs2)c2ccccc21,56.9% (active)
17,Cc1oc2c(c1C(=O)c1ccccc1)C(=O)C(=O)c1ccccc1-2,51.8% (active)
18,Cc1oc2c(c1C(=O)c1ccc(Cl)cc1)C(=O)C(=O)c1ccccc1-2,46.1% (active)
